Results from the supplement of paper PMC12067093, “Discovery and optimisation of a covalent ligand for TRIM25 and its application to targeted protein ubiquitination” (Chemical Science, 2025).
Targets with the largest changes are over-represented here; the source holds about 21,000 in all.

Compound: CC1Cc2ccccc2N1C(=O)C1CCCN(C1)C(=O)CCl (mixture of isomers) [TRIM25 ligand 11 (diastereomer mixture)]
Experiment: probe-labelled cysteine peptide fold change vs DMSO (competition) (log2 fold change); higher = less target engagement (more negative = stronger competition)
Details: THP-1, incubation time: 4 h
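Note: competitive chemoproteomic profiling in live THP-1 cells with an iodoacetamide desthiobiotin (IA-DTB) probe, comparing probe-labelled peptide intensities in compound-treated cells against DMSO-treated controls.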

Chain of UniProt Q14C86 (Q14C86 whole entry, looked up): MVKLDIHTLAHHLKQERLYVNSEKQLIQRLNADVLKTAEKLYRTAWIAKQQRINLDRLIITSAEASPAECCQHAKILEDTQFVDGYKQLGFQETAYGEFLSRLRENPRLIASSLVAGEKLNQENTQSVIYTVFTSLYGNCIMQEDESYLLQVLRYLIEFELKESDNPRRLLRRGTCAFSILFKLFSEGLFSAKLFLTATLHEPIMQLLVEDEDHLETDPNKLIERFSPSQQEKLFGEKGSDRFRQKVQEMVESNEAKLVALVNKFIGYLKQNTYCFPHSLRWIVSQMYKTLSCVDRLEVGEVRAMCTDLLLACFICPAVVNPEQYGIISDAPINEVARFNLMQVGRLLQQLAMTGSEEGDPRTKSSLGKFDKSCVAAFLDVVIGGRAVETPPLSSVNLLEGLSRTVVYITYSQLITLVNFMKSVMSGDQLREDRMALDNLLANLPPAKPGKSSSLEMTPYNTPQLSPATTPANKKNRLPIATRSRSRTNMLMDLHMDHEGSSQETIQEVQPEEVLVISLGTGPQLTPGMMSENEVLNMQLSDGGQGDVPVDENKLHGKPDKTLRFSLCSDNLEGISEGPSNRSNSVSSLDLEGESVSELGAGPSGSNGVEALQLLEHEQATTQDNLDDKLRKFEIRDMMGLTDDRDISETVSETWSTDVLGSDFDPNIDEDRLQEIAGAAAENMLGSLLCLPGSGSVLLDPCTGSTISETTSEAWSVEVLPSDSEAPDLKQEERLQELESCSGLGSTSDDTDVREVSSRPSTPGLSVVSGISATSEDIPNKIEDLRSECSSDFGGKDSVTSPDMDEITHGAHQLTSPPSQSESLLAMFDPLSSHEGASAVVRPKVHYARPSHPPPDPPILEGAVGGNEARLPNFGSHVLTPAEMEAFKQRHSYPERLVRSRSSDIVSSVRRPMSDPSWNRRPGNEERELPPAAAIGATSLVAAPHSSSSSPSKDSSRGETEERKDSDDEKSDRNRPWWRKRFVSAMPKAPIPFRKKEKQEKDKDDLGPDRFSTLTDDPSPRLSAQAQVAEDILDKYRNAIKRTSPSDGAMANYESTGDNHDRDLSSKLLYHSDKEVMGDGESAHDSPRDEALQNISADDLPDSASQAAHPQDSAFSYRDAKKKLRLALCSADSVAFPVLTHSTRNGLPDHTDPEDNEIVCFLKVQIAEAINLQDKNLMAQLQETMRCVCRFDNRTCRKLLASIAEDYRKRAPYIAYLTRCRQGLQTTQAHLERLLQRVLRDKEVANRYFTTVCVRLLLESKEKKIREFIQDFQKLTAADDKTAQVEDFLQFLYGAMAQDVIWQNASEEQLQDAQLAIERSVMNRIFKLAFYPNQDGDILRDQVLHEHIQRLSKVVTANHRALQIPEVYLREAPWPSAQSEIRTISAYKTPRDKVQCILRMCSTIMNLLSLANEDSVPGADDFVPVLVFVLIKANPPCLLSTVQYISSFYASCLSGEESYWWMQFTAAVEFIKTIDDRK
Chain of UniProt P50395 (P50395 whole entry, looked up): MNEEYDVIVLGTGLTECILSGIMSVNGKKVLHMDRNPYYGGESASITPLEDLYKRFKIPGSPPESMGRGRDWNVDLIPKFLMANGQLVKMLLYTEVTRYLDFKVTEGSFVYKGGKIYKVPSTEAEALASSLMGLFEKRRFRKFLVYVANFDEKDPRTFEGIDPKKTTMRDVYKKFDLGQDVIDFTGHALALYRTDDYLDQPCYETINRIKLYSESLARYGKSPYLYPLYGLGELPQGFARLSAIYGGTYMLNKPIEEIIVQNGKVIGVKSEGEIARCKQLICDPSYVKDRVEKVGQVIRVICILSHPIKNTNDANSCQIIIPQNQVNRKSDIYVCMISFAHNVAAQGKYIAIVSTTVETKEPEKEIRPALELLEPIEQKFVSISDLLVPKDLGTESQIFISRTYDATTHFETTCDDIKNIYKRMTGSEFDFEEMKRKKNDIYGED
Chain of UniProt Q16836 (Q16836 whole entry, looked up): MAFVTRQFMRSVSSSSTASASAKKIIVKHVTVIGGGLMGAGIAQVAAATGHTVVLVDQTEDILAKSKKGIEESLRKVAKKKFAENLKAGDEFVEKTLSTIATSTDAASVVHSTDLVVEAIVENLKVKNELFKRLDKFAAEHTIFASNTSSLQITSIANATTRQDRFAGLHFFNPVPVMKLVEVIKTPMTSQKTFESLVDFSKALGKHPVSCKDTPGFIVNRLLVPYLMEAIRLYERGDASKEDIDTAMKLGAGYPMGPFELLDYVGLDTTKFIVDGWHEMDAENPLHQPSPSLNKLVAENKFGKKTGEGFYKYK
Chain of UniProt P51991 (P51991 whole entry, looked up): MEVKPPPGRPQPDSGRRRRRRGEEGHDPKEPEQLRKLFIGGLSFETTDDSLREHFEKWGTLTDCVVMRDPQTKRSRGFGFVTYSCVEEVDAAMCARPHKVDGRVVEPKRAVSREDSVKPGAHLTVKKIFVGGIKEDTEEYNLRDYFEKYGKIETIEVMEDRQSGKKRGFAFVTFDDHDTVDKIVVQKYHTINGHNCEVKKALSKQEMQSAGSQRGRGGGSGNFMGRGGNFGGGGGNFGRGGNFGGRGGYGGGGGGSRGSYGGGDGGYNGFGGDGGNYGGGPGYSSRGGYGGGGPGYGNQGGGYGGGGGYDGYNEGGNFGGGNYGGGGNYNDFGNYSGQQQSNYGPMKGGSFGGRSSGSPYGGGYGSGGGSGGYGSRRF
Chain of UniProt P51858 (P51858 whole entry, looked up): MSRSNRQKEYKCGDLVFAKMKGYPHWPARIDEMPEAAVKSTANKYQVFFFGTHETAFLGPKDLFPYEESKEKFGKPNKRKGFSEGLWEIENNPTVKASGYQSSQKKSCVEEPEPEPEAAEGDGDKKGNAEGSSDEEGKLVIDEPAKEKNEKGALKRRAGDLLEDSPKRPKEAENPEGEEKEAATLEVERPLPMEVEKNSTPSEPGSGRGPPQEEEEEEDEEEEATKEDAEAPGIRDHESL
Chain of UniProt Q9NZL4 (Q9NZL4 whole entry, looked up): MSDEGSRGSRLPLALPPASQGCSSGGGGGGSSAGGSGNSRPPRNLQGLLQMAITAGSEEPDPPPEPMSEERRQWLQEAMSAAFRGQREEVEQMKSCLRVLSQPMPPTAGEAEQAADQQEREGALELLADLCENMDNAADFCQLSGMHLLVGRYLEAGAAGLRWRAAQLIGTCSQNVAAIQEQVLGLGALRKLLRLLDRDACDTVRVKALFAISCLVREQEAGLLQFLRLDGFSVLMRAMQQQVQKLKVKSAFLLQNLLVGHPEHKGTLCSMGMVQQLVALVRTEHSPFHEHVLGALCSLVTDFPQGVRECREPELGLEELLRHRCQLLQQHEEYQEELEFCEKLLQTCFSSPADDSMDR
Chain of UniProt P22102 (P22102 whole entry, looked up): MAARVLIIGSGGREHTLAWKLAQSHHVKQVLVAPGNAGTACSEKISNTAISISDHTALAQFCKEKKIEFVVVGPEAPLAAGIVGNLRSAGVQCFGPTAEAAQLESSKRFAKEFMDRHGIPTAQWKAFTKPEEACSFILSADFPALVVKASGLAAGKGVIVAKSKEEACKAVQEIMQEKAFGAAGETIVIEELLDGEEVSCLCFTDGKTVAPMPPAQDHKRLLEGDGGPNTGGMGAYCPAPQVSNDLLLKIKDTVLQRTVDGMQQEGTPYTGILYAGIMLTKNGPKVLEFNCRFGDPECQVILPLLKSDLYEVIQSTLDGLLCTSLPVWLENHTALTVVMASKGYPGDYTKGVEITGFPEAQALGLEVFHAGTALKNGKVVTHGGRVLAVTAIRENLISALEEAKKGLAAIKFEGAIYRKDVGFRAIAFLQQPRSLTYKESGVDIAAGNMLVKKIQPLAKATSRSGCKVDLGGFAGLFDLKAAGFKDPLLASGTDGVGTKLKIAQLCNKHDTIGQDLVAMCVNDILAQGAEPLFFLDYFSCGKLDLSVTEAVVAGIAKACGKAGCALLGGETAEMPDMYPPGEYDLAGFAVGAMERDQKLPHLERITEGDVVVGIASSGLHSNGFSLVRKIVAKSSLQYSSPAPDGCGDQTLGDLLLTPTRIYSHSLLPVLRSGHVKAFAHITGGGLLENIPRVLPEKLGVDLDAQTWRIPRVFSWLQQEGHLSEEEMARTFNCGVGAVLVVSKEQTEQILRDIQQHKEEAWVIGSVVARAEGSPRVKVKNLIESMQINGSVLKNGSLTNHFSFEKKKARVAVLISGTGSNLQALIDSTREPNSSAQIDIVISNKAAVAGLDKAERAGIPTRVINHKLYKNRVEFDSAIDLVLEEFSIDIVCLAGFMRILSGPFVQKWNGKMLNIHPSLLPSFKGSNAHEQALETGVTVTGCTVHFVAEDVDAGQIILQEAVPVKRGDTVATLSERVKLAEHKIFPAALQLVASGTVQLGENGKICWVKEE
Chain of UniProt P40939 (P40939 whole entry, looked up): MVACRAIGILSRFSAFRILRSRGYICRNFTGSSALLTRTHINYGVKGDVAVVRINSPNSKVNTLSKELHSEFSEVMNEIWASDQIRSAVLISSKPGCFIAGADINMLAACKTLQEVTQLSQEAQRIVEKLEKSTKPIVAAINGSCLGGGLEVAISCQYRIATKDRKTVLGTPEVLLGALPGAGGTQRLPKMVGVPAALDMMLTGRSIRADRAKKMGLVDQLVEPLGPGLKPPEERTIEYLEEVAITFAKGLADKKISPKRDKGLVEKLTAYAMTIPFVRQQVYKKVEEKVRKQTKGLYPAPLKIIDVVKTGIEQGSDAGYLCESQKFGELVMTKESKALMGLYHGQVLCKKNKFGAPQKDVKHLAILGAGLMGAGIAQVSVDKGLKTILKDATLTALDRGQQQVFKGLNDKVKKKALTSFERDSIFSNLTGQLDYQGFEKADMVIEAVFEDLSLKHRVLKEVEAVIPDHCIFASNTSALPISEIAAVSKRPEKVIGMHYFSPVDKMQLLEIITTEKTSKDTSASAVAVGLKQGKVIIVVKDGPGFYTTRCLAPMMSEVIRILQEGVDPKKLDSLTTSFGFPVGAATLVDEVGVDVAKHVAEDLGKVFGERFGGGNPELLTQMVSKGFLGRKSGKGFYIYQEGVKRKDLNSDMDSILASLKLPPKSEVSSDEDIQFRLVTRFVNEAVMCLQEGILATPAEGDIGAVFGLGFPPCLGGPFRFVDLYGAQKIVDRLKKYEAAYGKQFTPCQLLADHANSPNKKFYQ

Q: How did the “probe-labelled cysteine peptide fold change” value (10 µM) turn out when “HSPBP1_Q9NZL4_269_GTLCSMGMVQQLVALVR (UniProt Q9NZL4)” was run?
A: The value was 0.0217.

Q: What about the “probe-labelled cysteine peptide fold change” value (50 µM) of the same target?
A: The value was 0.156.

Q: What does the source list for “HADH_Q16836_211_ALGKHPVSCK (UniProt Q16836)”?
A: probe-labelled cysteine peptide fold change (10 µM): -0.647; probe-labelled cysteine peptide fold change (50 µM): -0.601

Q: What does the source list for “GDI2_P50395_302_VICILSHPIK (UniProt P50395)”?
A: probe-labelled cysteine peptide fold change (10 µM): -0.0268; probe-labelled cysteine peptide fold change (50 µM): -0.00641

Q: Which results are given for “GNAQ_P50148_144_SLWNDPGIQECYDR (UniProt P50148)”?
A: probe-labelled cysteine peptide fold change (10 µM): -0.0686; probe-labelled cysteine peptide fold change (50 µM): -0.0854

Q: Which results are given for “GATM_P50440_131_KAVAEIEEMCNILK (UniProt P50440)”?
A: probe-labelled cysteine peptide fold change (10 µM): -0.271; probe-labelled cysteine peptide fold change (50 µM): -0.2

Q: How did the “probe-labelled cysteine peptide fold change” value (10 µM) turn out when “HADHA_P40939_97+110_PGCFIAGADINMLAACK (UniProt P40939)” was run?
A: Its value is -0.0879.

Q: And the “probe-labelled cysteine peptide fold change” value (50 µM)?
A: The value was 0.186.

Q: Which “probe-labelled cysteine peptide fold change” value (10 µM) does the source give for “GAPVD1_Q14C86_293_TLSCVDRLEVGEVR (UniProt Q14C86)” here?
A: Its value is 0.185.

Q: And the “probe-labelled cysteine peptide fold change” value (50 µM)?
A: Its value is 0.128.

Q: “GCN1_Q92616_2136_LGTPDEQLEMANCQAVILSVEDDTGHR (UniProt Q92616)” was tested. Which “probe-labelled cysteine peptide fold change” value (10 µM) did it give?
A: The value was 0.097.

Q: And the “probe-labelled cysteine peptide fold change” value (50 µM)?
A: The value was -0.0335.

Q: How did the “probe-labelled cysteine peptide fold change” value (10 µM) turn out when “HDGF_P51858_108_KSCVEEPEPEPEAAEGDGDKK (UniProt P51858)” was run?
A: The value was -0.541.

Q: And the “probe-labelled cysteine peptide fold change” value (50 µM)?
A: The value was -0.677.

Q: Which results are given for “GART_P22102_93_SAGVQCFGPTAEAAQLESSK (UniProt P22102)”?
A: probe-labelled cysteine peptide fold change (10 µM): 0.0151; probe-labelled cysteine peptide fold change (50 µM): -0.0827

Q: Which results are given for “HNRNPA3_P51991_64_WGTLTDCVVMRDPQTKR (UniProt P51991)”?
A: probe-labelled cysteine peptide fold change (10 µM): -0.717; probe-labelled cysteine peptide fold change (50 µM): -0.524
